Some test systems named below: HCT-15 colon; HT29 colon; SNB-75 CNS; SNB-19 CNS; U251 CNS; PC-3 prostate; SK-MEL-5 melanoma; UACC-62 melanoma; LOX IMVI melanoma; SK-MEL-28 melanoma; SK-MEL-2 melanoma; EKVX NSCLC; SN12C renal; UO-31 renal; TK-10 renal; ACHN renal; CAKI-1 renal; A498 renal; CCRF-CEM leukemia; MOLT-4 leukemia.
Assay in all cases: NCI-60 one-dose screen, 48 h (100 = growth as untreated, 0 = no growth, -100 = all killed)
What all share (settings): 10 µM unless noted

Structures are written as SMILES. This is part of a sample that, as a whole, favours compounds with a hit. Of some 83,000 tested, about 20% had one in any assay.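 48-hour exposure, single concentration, 96-well plates; percent growth endpoint where 0 means no net growth. Active: below 10.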 A number with no mark means an inactive call. Calls of active or inactive are those of the source.

`O=C(O)c1ccc(CNS(=O)(=O)c2ccc3ccccc3c2)cc1`: the growth is 104% with HCT-15 colon; 102% in the assay with HT29 colon; 90.8% in the assay on SNB-75 CNS; 104% in the assay on SNB-19 CNS; 106% in the assay on U251 CNS; 104% in the assay on PC-3 prostate. Also, the growth is 105% in the assay on SK-MEL-5 melanoma; 102% in the assay on UACC-62 melanoma; 100% with LOX IMVI melanoma; 106% in the assay with SK-MEL-28 melanoma; 0.434% (active) in the assay on SK-MEL-2 melanoma; 111% with EKVX NSCLC. Also, the growth in the assay with SN12C renal was 100%; in the assay on UO-31 renal, 94.7%; in the assay with TK-10 renal, 109%; in the assay with ACHN renal, 101%; with CAKI-1 renal, 112%; in the assay on A498 renal, 102%. For the same compound, the figures for the growth with CCRF-CEM leukemia and in the assay on MOLT-4 leukemia were 117% and 84.1%, respectively.
`CC1C(C)N(C(=O)CCl)c2ccccc2N1C(=O)CCl` (configuration not stated): the growth in the assay on HCT-15 colon was -83.4% (active); with HT29 colon, -73.5% (active); with SNB-75 CNS, -99.4% (active); in the assay on SNB-19 CNS, 8.21% (active); in the assay with U251 CNS, -93.4% (active); with PC-3 prostate, -36.6% (active). Besides, the growth with SK-MEL-5 melanoma was -70.4% (active); in the assay on UACC-62 melanoma, -76.8% (active); in the assay with LOX IMVI melanoma, -81.2% (active); with SK-MEL-28 melanoma, -45.9% (active); in the assay with SK-MEL-2 melanoma, -40.9% (active); in the assay with EKVX NSCLC, -60% (active). Besides, the growth in the assay with SN12C renal is -26.6% (active); in the assay on UO-31 renal, -84.8% (active); in the assay with TK-10 renal it was -87.4% (active); with ACHN renal, -91.5% (active); with CAKI-1 renal it was -79.7% (active); in the assay with CCRF-CEM leukemia, -34.6% (active). Moreover, in the assay on MOLT-4 leukemia, the growth was -26.5% (active).
Take `COc1ccc2c(c1)CC/C(=C\c1ccc(OCC(=O)Nc3nc4ccccc4s3)cc1)C2=O`: the growth in the assay on HCT-15 colon is 102%; in the assay with HT29 colon, 103%; with SNB-75 CNS, 95.2%; in the assay on SNB-19 CNS, 100%; with U251 CNS, 81.4%; with PC-3 prostate it was 74.1%. Further, the growth with SK-MEL-5 melanoma was 91.6%; in the assay with UACC-62 melanoma, 86%; with LOX IMVI melanoma it was -88.6% (active); in the assay with SK-MEL-28 melanoma it was 112%; in the assay with SK-MEL-2 melanoma, 63%; in the assay on EKVX NSCLC, 95.9%. Also, the growth in the assay with SN12C renal was 88.3%; with UO-31 renal, 22.2%; in the assay with TK-10 renal it was 112%; in the assay with ACHN renal, 97.2%; with CAKI-1 renal it was 79.3%; with A498 renal it was 117%. Further, the growth was -37% (active) in the assay with CCRF-CEM leukemia and 71.2% in the assay with MOLT-4 leukemia.
For `COc1ccc(Cl)cc1Nc1nc(C(F)(F)F)ccc1C(=O)N/N=C/c1c(Cl)cccc1Cl`, the growth in the assay on HCT-15 colon was 30.6%; with HT29 colon it was 52.1%; in the assay with SNB-75 CNS, 63.5%; in the assay with SNB-19 CNS, 55.5%; in the assay with U251 CNS, 29.1%; in the assay on PC-3 prostate, 48.5%. In addition, the growth is 13.4% in the assay on SK-MEL-5 melanoma; 52.9% in the assay on UACC-62 melanoma; 32.3% with LOX IMVI melanoma; 62.2% in the assay on SK-MEL-28 melanoma; 28.3% with SK-MEL-2 melanoma; 60.5% in the assay with EKVX NSCLC. Besides, the growth is 63% in the assay on SN12C renal; 31.2% with UO-31 renal; 67.2% with TK-10 renal; 39.2% with ACHN renal; 34.9% in the assay with CAKI-1 renal; 13.8% with CCRF-CEM leukemia. Further, in the assay with MOLT-4 leukemia, the growth is 14.4%.
With `O=c1[nH]cc(Nc2cc(Cl)c3nonc3c2[N+](=O)[O-])c(=O)[nH]1`, the growth in the assay with HCT-15 colon was 103%; with HT29 colon it was 132%; in the assay with SNB-75 CNS it was 119%; in the assay on SNB-19 CNS it was 95.4%; with U251 CNS it was 98.6%; in the assay with PC-3 prostate, 92.9%. Besides, the growth in the assay with SK-MEL-5 melanoma was 105%; in the assay with UACC-62 melanoma, 94.9%; in the assay on LOX IMVI melanoma, 95%; in the assay on SK-MEL-28 melanoma, 83.2%; in the assay on SK-MEL-2 melanoma it was 20%; in the assay on EKVX NSCLC, 34%. Besides, the growth is 107% in the assay with SN12C renal; 89.3% in the assay on UO-31 renal; 125% with TK-10 renal; 92.9% in the assay with ACHN renal; 27% with CAKI-1 renal; 93.8% in the assay on A498 renal. The growth in the assay with CCRF-CEM leukemia was 106%; in the assay on MOLT-4 leukemia, 91.1%.
Take `COc1cccc(C2=NN(C(C)=O)C(c3cc(OC)c(OC)c(OC)c3)C2)c1` (configuration not stated): the growth in the assay on HCT-15 colon is 31.6%; in the assay with HT29 colon, 8.66% (active); with SNB-75 CNS it was -30.1% (active); in the assay with SNB-19 CNS, 26.9%; in the assay with U251 CNS it was 31.1%; with PC-3 prostate it was 16.9%. The growth is 15.7% with SK-MEL-5 melanoma; 51.7% with UACC-62 melanoma; 48.6% in the assay on LOX IMVI melanoma; 40.9% in the assay on SK-MEL-28 melanoma; 26.9% in the assay on SK-MEL-2 melanoma; 47.4% in the assay with EKVX NSCLC. Further, the growth with SN12C renal was 42.7%; in the assay with UO-31 renal it was -29.9% (active); in the assay on TK-10 renal, 78.4%; in the assay on ACHN renal, 56.1%; with CAKI-1 renal, 216%; in the assay on A498 renal, 71.3%. For the same compound, the growth in the assay on CCRF-CEM leukemia was -7.81% (active); in the assay on MOLT-4 leukemia it was 9.77% (active).
Take `COc1ccc(CNC(=O)c2c(C)n([O-])c3ccccc3[n+]2=O)cc1`: the growth is 103% in the assay with HCT-15 colon; 102% in the assay with HT29 colon; 79.9% in the assay with SNB-75 CNS; 97.7% in the assay with SNB-19 CNS; 97.3% in the assay on U251 CNS; 86.3% with PC-3 prostate. The growth is 76.6% in the assay on SK-MEL-5 melanoma; 96.8% with UACC-62 melanoma; 96.8% in the assay with LOX IMVI melanoma; 104% in the assay with SK-MEL-28 melanoma; 95.8% in the assay with SK-MEL-2 melanoma; 83.8% in the assay with EKVX NSCLC. The growth in the assay with SN12C renal was 101%; with UO-31 renal it was 32.9%; in the assay with TK-10 renal it was 120%; with ACHN renal, 109%; with CAKI-1 renal it was 112%; with A498 renal, 96.1%. Further, the growth was 98.4% in the assay on CCRF-CEM leukemia and 93.4% with MOLT-4 leukemia.
Take `Clc1ccc2c(c1)C(Br)c1cc(Cl)cc(Cl)c1-2` (configuration not stated): the growth with HCT-15 colon is 78.1%; in the assay on HT29 colon, 111%; in the assay on SNB-75 CNS it was 73.5%; in the assay on SNB-19 CNS, 90.9%; in the assay on U251 CNS, 79.5%; with PC-3 prostate it was 82.6%. The growth in the assay on SK-MEL-5 melanoma is 51.2%; in the assay with UACC-62 melanoma it was 66.1%; in the assay on LOX IMVI melanoma it was 4.27% (active); with SK-MEL-28 melanoma it was 112%; with SK-MEL-2 melanoma, 95.5%; in the assay with EKVX NSCLC, 46.2%. For the same compound, the growth with SN12C renal was 27.5%; in the assay with UO-31 renal it was 76.6%; in the assay on TK-10 renal it was 118%; with ACHN renal it was 99.1%; in the assay with A498 renal, 120%; with CCRF-CEM leukemia it was -37.8% (active). In the assay with MOLT-4 leukemia, the growth is -20.2% (active).

These data come from PubChem BioAssay (NCI).
